# Results from PubChem BioAssay (NCATS).
# Records with an inconclusive call do not appear. Entries that show only a call come without a potency. Calls of active or inactive are those of the source. Calls follow the shape of the dose curve; as a rule, active = well fitted cell-killing curve with a large enough effect; inconclusive = small, poorly fitted or top-dose-only effect, or effect the other way; inactive = no such curve, though single readings can be large or run the other way.
# Test: Quantitative High-Throughput drug screen in 47 multiple myeloma cell lines against the NCATS MIPE library collection: Karpas620_DSMZ cell viability assay (AID 1918959); also: nearly all actives have a fitted effect of over 30% in size
# Settings: Karpas620 myeloma viability, CellTiter-Glo ATP luminescence, 48 h; series mostly up to 45.8 µM
# From the text: PI: Beverly A. Mock Ph.D.
# Laboratory of Cancer Biology and Genetics,
# Center for Cancer Research, National Cancer Institute,
# National Institute of Health, Bethesda, Maryland
# Drug resistance and disease progression are common in multiple myeloma (MM) patients, underscoring the need for new therapeutic combinations. […] We hypothesized that effective combinations would reduce MYC expression and enhance p16 activity. […] These preclinical data identify potentially useful drug combinations for evaluation in drug-resistant MM and reveal potential mechanisms of combined drug sensitivity.
# Described herein is the primary MIPE qHTS used to cherrypick compounds. Validated compounds were then further tested for potential synergistic activiy.
# [1] Peat TJ, Gaikwad SM, Dubois W, Gyabaah-Kessie N, Zhang S, Gorjifard S, Phyo Z, Andres M, Hughitt VK, Simpson RM, Miller MA, Girvin AT, Taylor A, Williams D, D'Antonio N, Zhang Y, Rajagopalan A, Flietner E, Wilson K, Zhang X, Shinn P, Klumpp-Thomas C, McKnight C, Itkin Z, Chen L, Kazandijian D, Zhang J, Michalowski AM, Simmons JK, Keats J, Thomas CJ, Mock BA. Drug combinations identified by high-throughput screening promote cell cycle transition and upregulate Smad pathways in myeloma. Cancer Lett. 2023 Aug 1;568:216284. doi: 10.1016/j.canlet.2023.216284. Epub 2023 Jun 24. PMID: 37356470; PMCID: PMC10408729.
# SEQUENCE No. (e.g., 1, 2, 3, etc.); […] (e.g., Cells, Incubation, Reagent, etc.); VALUE and DESCRIPTION.
# 1; Cells; 5 uL; white, solid bottom 1536-well Greiner assay plate.
# 2; Compounds; 23 nL; Kalypsis pin tool (Wako USA) equipped with a 1536-well pin head to transfer to the assay plates.
# 3; Incubation; 48 hours; 37C incubation.
# 4; Reagent;5uL; CellTiter Glo (Promega).
# 5; Detector; 425V; Luminescence; Viewlux PerkinElmer.
# NOTES (numbers refer to Sequence numbers above)
# 1. The cell-based screening methods employed in this study were like those previously published. Briefly, the corresponding myeloma cell lines were screened in 1,536-well plates with 500 cells, 5-uL per well for inhibition of cell viability (assessed by measuring ATP levels with CellTiterGlo).
# 2. NCATS MIPE 4.0 library of approved and investigational drugs were added using the Kalypsis pin tool. Wells treated with DMSO only for 100% viability and media only wells for 0% viability were used as controls.
# 3. The assay plates were covered and incubated for 48 hours in a 37C, 5% CO2 incubator with controlled humidity.
# 4. After 48 hours, CellTilter-GloTM luminescent substrate mix (Promega) reagent was added to the assay plate and plates we incubated for 5 min at room temperature.
# 5. Signal was measured as median relative luminescence units on a ViewLux (PerkinElmer) multiplate reader.
# [1] Heske CM, Davis MI, Baumgart JT, Wilson K, Gormally MV, Chen L, Zhang X, Ceribelli M, Duveau DY, Guha R, Ferrer M, Arnaldez FI, Ji J, Tran HL, Zhang Y, Mendoza A, Helman LJ, Thomas CJ. Matrix Screen Identifies Synergistic Combination of PARP Inhibitors and Nicotinamide Phosphoribosyltransferase (NAMPT) Inhibitors in Ewing Sarcoma. Clin Cancer Res. 2017 Dec 1;23(23):7301-7311. doi: 10.1158/1078-0432.CCR-17-1121. Epub 2017 Sep 12. PMID: 28899971; PMCID: PMC6636827.
# Potency is read from the fitted curve at half-maximal effect.
row,SMILES,Potency
1,O=C(NOCC(O)CO)c1cc(Br)c(F)c(F)c1Nc1ccc(I)cc1F (stereo not given),inactive
2,CC1CCC(C(=O)N(c2cc(C#CC(C)(C)C)sc2C(=O)O)C2CCC(O)CC2)CC1 (stereo not given),inactive
3,COc1cccc2c1CCCC2CCCN1CCN(C2CCCCC2)CC1 (stereo not given),18.7 µM (active)
4,COc1ccc2c(Oc3ccc(NC(=O)c4c(C)n(CC(C)(C)O)n(-c5ccccc5)c4=O)cc3F)ccnc2c1,23.5 µM (active)
5,C[C@]12CC[C@@H]3c4ccc(O)cc4CC[C@H]3[C@H]1C[C@@H](O)[C@H]2O,18.7 µM (active)
6,Cc1ccc(C(=O)Nc2cccc(C(F)(F)F)c2)cc1Nc1nc(-c2cccnc2)nc2c1cnn2C,inactive
7,COc1cc2ncnc(-n3nc(-c4ccccn4)nc3N)c2cc1OC,0.418 µM (active)
8,CC1(C)Cc2c(sc(NC(=S)NC(=O)c3ccccc3)c2C(=O)O)CO1,5.9 µM (active)
9,CC(C)C(=O)Oc1ccc(CO)cc1[C@H](CCN(C(C)C)C(C)C)c1ccccc1,inactive
10,Nc1nc(F)nc2c1ncn2[C@@H]1O[C@H](COP(=O)(O)O)[C@@H](O)[C@H]1O,18.7 µM (active)
11,COc1cc2c(cc1OC)CN(CCc1ccc(NC(=O)c3cc(OC)c(OC)cc3NC(=O)c3cnc4ccccc4c3)cc1)CC2,inactive
12,COc1ccc(C2Sc3ccccc3N(CCN(C)C)C(=O)C2OC(C)=O)cc1 (stereo not given),inactive
13,O=C(O)c1ccc(-c2c[nH]c3ncc(-c4ccccc4)cc23)cc1C1CCCC1,inactive
14,NC(=O)c1cccc(-c2cc(Nc3ccc(OC(F)(F)F)cc3)ncn2)c1,26.4 µM (active)
15,Nc1ncnc2c1ncn2[C@@H]1O[C@@H](CO)[C@H](O)[C@H]1O,inactive
16,COc1ccc(-n2c(C)c([N+](=O)[O-])c3ccc(O)cc32)cc1,inactive
17,COc1ccc(-c2coc3cc(O)ccc3c2=O)cc1,inactive
18,COC(=O)C1=CO[C@@H](O)[C@@H]2C(CO)=CC[C@@H]12,23.5 µM (active)
19,CC(C)(C)Cn1c(N)nc2ccc(-c3[nH]c(C(C)(C)C)nc3-c3ccc(F)cc3)nc21,inactive
20,COCCOc1nc(-c2ccc(Cl)c(Cl)c2)n(-c2ccc(NC(=O)CCl)cc2)n1,16.6 µM (active)

row,SMILES,Potency
1,O=C1C[C@@H](c2ccc(O)cc2)Oc2cc(O)cc(O)c21,inactive
2,NC(=O)NN=Cc1ccc([N+](=O)[O-])o1,18.7 µM (active)
3,N#CC(=C(N)Sc1ccccc1N)C(C#N)=C(N)Sc1ccccc1N,16.6 µM (active)
4,NC[C@@H]1O[C@@H](O[C@H]2[C@@H](O)[C@H](O[C@@H]3[C@@H](O)[C@@H](N)C[C@H](N)[C@H]3O[C@H]3O[C@H](CN)[C@@H](O)[C@@H](O)[C@H]3N)O[C@H]2CO)[C@H](N)[C@@H](O)[C@@H]1O,inactive
5,CCCCCN(C)CCC(O)(P(=O)(O)O)P(=O)(O)O,inactive
6,CC1(C)O[C@H]2C[C@@H]3[C@H]4CCC5=CC(=O)C=C[C@]5(C)[C@@]4(F)[C@@H](O)C[C@]3(C)[C@]2(C(=O)CO)O1,inactive
7,O=C(Nc1c(Cl)cncc1Cl)c1ccc(OC(F)F)c(OCC2CC2)c1,inactive
8,C[C@]12CC[C@@H]3c4ccc(O)cc4C[C@@H](CCCCCCCCCS(=O)CCCC(F)(F)C(F)(F)F)[C@H]3[C@H]1CC[C@H]2O (stereo not given in full),inactive
9,COCCCCC(=NOCCN)c1ccc(C(F)(F)F)cc1,inactive
10,CO[C@H]1C[C@@H]2CC[C@@H](C)[C@@](O)(O2)C(=O)C(=O)N2CCCC[C@@H]2C(=O)O[C@H]([C@H](C)C[C@@H]2CC[C@H](OC(=O)C(C)(CO)CO)[C@H](OC)C2)CC(=O)[C@H](C)C=C(C)[C@@H](O)[C@@H](OC)C(=O)[C@H](C)C[C@H](C)C=CC=CC=C1C,9.35 µM (active)
11,N#Cc1ccc(NC(=O)Nc2ccccc2Br)c2n[nH]nc12,13.2 µM (active)
12,N#C[C@H]1C[C@H]2C[C@@H]2N1C(=O)[C@@H](N)C12CC3CC(CC(O)(C3)C1)C2,inactive
13,CO[C@H]1C[C@@H]2CC[C@@H](C)[C@@](O)(O2)C(=O)C(=O)N2CCCC[C@@H]2C(=O)O[C@H]([C@@H](C)C[C@@H]2CC[C@H](O)[C@H](OC)C2)CC(=O)[C@H](C)C=C(C)[C@@H](O)[C@@H](OC)C(=O)[C@H](C)C[C@H](C)C=CC=CC=C1C,16.6 µM (active)
14,CCC(=O)NC[C@H](Cc1ccc(OCCc2nc(-c3ccccc3)oc2C)cc1)NC(C)=CC(=O)c1ccc(C(F)(F)F)cc1,inactive
15,CC(C)(Cc1ccc2ccccc2c1)NC[C@@H](O)COc1cccc(Cl)c1C#N,inactive
16,CCc1ccc(OCc2ccccc2C(=O)Nc2ccc3nc(C)cc(N)c3c2)cc1,1.05 µM (active)
17,C[C@H]1[C@H](NC(=O)C(=NOC(C)(C)C(=O)O)c2csc(N)n2)C(=O)N1S(=O)(=O)O,inactive
18,COc1cc2ncnc(Nc3ccc(F)c(Cl)c3)c2cc1OCCCN1CCOCC1,6.79 µM (active)
19,COc1cc(O)c2c(c1)C(=O)c1cc(C)cc(O)c1C2=O,inactive
20,O=C(Nc1cc(Cl)cc2c1[nH]c1cnccc12)c1cccnc1,inactive
